From PubChem
TLR4 MyD88 comp: blocks binding of human TLR4 to MyD88 | O00206+Q99836 | HeLa CL3-4 TLR4/MyD88 BLA complementation, FRET ratio | inhibition, % at 8.4 µM | hit rate 0.18% among 200,000; in the data active = inhibition above about 25%
ABHD5 PLIN5 PPI: blocks binding of human ABHD5 to perilipin-5 | Split G. princeps luciferase complementation, luminescence, 4 h | hit rate 0.78% among 360,000 | Q00G26+Q8WTS1 | inhibition, % at 4 µM;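 active = inhibition above the mean inhibition across every tested compound plus 3 SD, cut at about 22% in these data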
Target sequence (Q00G26 whole entry, looked up): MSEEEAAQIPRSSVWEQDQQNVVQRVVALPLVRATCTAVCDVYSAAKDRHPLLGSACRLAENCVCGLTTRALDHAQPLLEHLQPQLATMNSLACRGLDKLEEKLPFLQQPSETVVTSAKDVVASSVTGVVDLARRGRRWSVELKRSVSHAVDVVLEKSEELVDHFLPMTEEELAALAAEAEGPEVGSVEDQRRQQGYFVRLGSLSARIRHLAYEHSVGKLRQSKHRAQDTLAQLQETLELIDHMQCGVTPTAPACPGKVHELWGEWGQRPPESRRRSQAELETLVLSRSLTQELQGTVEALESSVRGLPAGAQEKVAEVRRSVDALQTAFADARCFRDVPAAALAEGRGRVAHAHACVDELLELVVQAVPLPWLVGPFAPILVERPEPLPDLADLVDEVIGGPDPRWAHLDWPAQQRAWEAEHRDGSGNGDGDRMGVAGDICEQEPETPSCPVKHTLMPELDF
Target sequence (Q8WTS1 whole entry, looked up): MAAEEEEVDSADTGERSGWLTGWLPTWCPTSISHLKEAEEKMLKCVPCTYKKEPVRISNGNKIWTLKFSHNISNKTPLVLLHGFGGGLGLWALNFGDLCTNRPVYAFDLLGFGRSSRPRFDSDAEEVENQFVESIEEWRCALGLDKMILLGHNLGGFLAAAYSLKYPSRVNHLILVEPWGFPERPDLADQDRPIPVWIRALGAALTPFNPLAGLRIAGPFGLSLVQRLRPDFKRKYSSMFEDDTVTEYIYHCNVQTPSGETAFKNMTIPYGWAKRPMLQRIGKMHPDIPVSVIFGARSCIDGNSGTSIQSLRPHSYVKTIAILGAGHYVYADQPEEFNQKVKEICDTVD
NTR1 agonist: NTR1 (human) agonism; NTR1-U2OS beta-arrestin-GFP spot imaging, agonist mode; activation, % at 20 µM; hit rate 0.17% among 330,000; AID 493036;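 active = activation at or above 40% of the spot to cytoplasm intensity ratio, with at least 20 cells analyzed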
NOD2-RIPK2 inh: inhibitors of human NOD2-RIPK2 interaction; O43353; CHO BLA complementation NOD2-RIPK2, CCF4 ratio; inhibition, % at 4.98 µM; hit rate 0.38% among 360,000; in the data active = inhibition above about 21%
TLR9-MyD88 inh: inhibitors of human TLR9-MyD88 binding. Q9NR96+Q99836. CHO BLA complementation TLR9-MyD88, CCF4 FRET ratio. AID 504734. hit rate 0.21% among 340,000. inhibition, % at 4.98 µM;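 active = inhibition above the mean over all tested compounds plus 3 SD, cut at about 21% in these data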
Beta2AR agonist: activates human beta-2 adrenergic receptor causing internalization; P07550; AID 504454; response, % (test concentration not listed); hit rate 0.43% among 340,000; Am2.2-beta2AR cells, FAP receptor internalization, flow cytometry;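 active = response above a set limit, near 3 SD of response in nonfluorescent compounds, cut at about 42% in these data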
Beta2AR ag CP1: agonists of human beta-2 adrenergic receptor; Am2.2-beta2AR cells, FAP surface receptor, flow cytometry; hits give low values; shares compounds with Beta2AR agonist; hit rate 25% among 1,100; percent response (surface receptor), % at 10 µM;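 active = surface receptor percent response at or below 58%, roughly 3 SD from nonfluorescent compounds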
B2AR FAP counter: flagged in Am2.2 fluorescence counterscreen for beta-2AR agonists; 1,100 tested, under 10 active; shares compounds with Beta2AR agonist; Am2.2 cells, FAP fluorogen flow cytometry; hits give low values; calls only at 10 µM; AID 588765;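 active = percent response below a set limit in fluorescence channel 1 and below 50% in channel 8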
Large screens that a line does not name were inactive (follow-up assays come after a bar, where shown). Sampled rows, rich in hits. Any-hit rate of the full collection: about 1.5%.

O=C(Nc1ccc2c(c1)OCO2)c1ccc2sc([C@@H]3O[C@H](CO)[C@H](O)[C@H](O)[C@H]3O)nc2c1	none (no result: TLR4 MyD88 comp, NTR1 agonist, TLR9-MyD88 inh, Beta2AR agonist)
COc1ccccc1OCCn1nc2ccccc2c1OC	none (no result: TLR4 MyD88 comp, NTR1 agonist, TLR9-MyD88 inh, Beta2AR agonist)
COc1ccc(CCn2c(=O)[nH]c3cc(C(=O)NCCN4CCOCC4)ccc3c2=O)cc1OC	Beta2AR agonist 69 | B2AR FAP counter inactive
Cn1cnc2c(cnn2C)c1=O	none (no result: TLR4 MyD88 comp, NTR1 agonist)
COc1cccc(C(NC(C)=O)c2nc(-c3cccc(C(C)C)c3)cs2)c1 (centres undefined)	none (no result: TLR4 MyD88 comp, NTR1 agonist, TLR9-MyD88 inh, Beta2AR agonist)
CCCn1c(=O)[nH]c(=O)c2c1nc(-c1ccc(OC(F)F)c(OC)c1)n2CCOC	none
CCOC(=O)c1nc2sc(C)c(C)c2c(=O)[nH]1	none
COc1cc(NC(=O)c2ccc(-c3cnn(C)c3)c3ccoc23)cc(OC)c1OC	none (no result: TLR4 MyD88 comp, NTR1 agonist, TLR9-MyD88 inh, Beta2AR agonist)
COc1ccccc1C(C)Nc1nc(-c2cccnc2)nc2ccccc12 (centres undefined)	none (no result: TLR4 MyD88 comp) | Beta2AR ag CP1 inactive | B2AR FAP counter inactive
COc1ccc(CCN2C(=O)COc3ccccc3C2C(=O)Nc2c(C)cccc2C)cc1OC (centres undefined)	none (no result: TLR4 MyD88 comp, NTR1 agonist, TLR9-MyD88 inh, Beta2AR agonist)
CN(CCCN1CCOCC1)C(=O)c1cc(COc2cccc(C(F)(F)F)c2)on1	Beta2AR agonist 52 (no result: TLR4 MyD88 comp) | Beta2AR ag CP1 inactive | B2AR FAP counter inactive
O=C1CCN(Cc2nnnn2CC2CCCO2)c2ccccc2N1 (centres undefined)	Beta2AR agonist 42 | Beta2AR ag CP1 inactive | B2AR FAP counter inactive
C=CCn1c(-c2cccc(Cl)c2)n[nH]c1=S	none
O=C(COc1ccc(F)cc1)N(Cc1cccc(Br)c1)C1CCS(=O)(=O)C1 (centres undefined)	Beta2AR agonist 53 (no result: TLR4 MyD88 comp) | Beta2AR ag CP1 inactive | B2AR FAP counter inactive
CCCCCc1cc(=O)oc2c(C(CCN3CCCC(C)C3)c3ccc(OC)cc3)c(OC)cc(OC)c12 (centres undefined)	none (no result: TLR4 MyD88 comp)
Cc1cccc(C)c1NC(=O)C(c1ccccc1)N1CCC(Cc2ccccc2)CC1 (centres undefined)	none (no result: TLR4 MyD88 comp, NTR1 agonist, TLR9-MyD88 inh, Beta2AR agonist)
Nc1cc(-c2ccc(Br)cc2)nn1Cc1ccccc1	none (no result: NTR1 agonist)
CC(=O)C1CCC2C3C=CC4=CC(=O)CCC4(C)C3CCC12C (centres undefined)	none (no result: TLR4 MyD88 comp, NTR1 agonist, TLR9-MyD88 inh, Beta2AR agonist)
COc1ccc(-n2ccnc(SCC(=O)NC3CCCCC3)c2=O)cc1	Beta2AR agonist 93 (no result: TLR4 MyD88 comp) | Beta2AR ag CP1 inactive | B2AR FAP counter inactive
O=C(Cn1ncc(Cl)c(Cl)c1=O)NC1CCCCC1	none (no result: TLR4 MyD88 comp)
CC1(C)Cc2c(c(-c3ccco3)nc3sc4c(NCC5CCCO5)ncnc4c23)CO1 (centres undefined)	Beta2AR agonist 83 | Beta2AR ag CP1 10 | B2AR FAP counter inactive
CCCCN(C)c1c(C)nc2ccc(C(=O)NCc3ccc4c(c3)OCO4)cn12	none (no result: TLR4 MyD88 comp, NTR1 agonist, TLR9-MyD88 inh, Beta2AR agonist)
Cc1ccccc1-c1n[nH]nc1C1=CC(=O)CC(C)(C)C1	none (no result: TLR4 MyD88 comp, NTR1 agonist, Beta2AR agonist)
COc1cccc(CNC(=O)[C@@H]2CCCN2C(=O)[C@H]2CCCCN2C(=O)c2cccc(Cl)c2)c1	none (no result: TLR4 MyD88 comp, NTR1 agonist, TLR9-MyD88 inh, Beta2AR agonist)
O=c1[nH]c(/C=C\c2ccc(O)c(O)c2)nc(O)c1[N+](=O)[O-]	none (no result: TLR4 MyD88 comp)
COc1ccc(-c2nc(NC(=O)c3cc(C(C)(C)C)nn3C)sc2C)cc1	none | Beta2AR ag CP1 inactive | B2AR FAP counter inactive
O=C(Nc1cccc(O)c1)N1CCOCC1	none
O=C(N/N=C\c1c(O)ccc2ccccc12)c1ccc(O)cc1	none (no result: TLR4 MyD88 comp)
CCOc1ccc2nc(NC(=O)CSc3nc4cccnc4n3C)sc2c1	Beta2AR agonist 49 | Beta2AR ag CP1 inactive | B2AR FAP counter inactive
Cc1[nH]c2ccccc2c1/C=N/NC(=O)c1cccc([N+](=O)[O-])c1	none (no result: TLR9-MyD88 inh)
CCC(=O)Nc1ccc(-c2nn3c(C)nnc3s2)cc1C	Beta2AR agonist 60 | Beta2AR ag CP1 inactive | B2AR FAP counter inactive
COc1ccc(NC(=O)CNCc2cccs2)c(OC)c1	none (no result: TLR4 MyD88 comp, NTR1 agonist, Beta2AR agonist)
